Source: PubChem BioAssay (NCI)
About 83,000 compounds went through this panel and 20% of them were active in at least one assay; those are over-represented in the sample as a whole.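 Cells were grown in 96-well plates and exposed to the test compound at a single concentration for 48 hours; results are reported as percent growth, with values below 10 considered active.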 Calls of active or inactive are those of the source.

Test system: OVCAR-4 ovarian
Assay: NCI-60 one-dose screen, 48 h (100 = growth as untreated, 0 = no growth, -100 = all killed)
Settings: 10 µM unless noted

**Q.** CN(C)c1ccc(C2Nc3ccccc3-n3cccc32)cc1 (centres undefined) was tested. Which growth did it give?
**A.** 87.1% (inactive)

**Q.** Which growth does the source give for Nc1nc2c(c3ncccc13)C(c1cccc(Br)c1)Cc1ncccc1-2 (centres undefined) here?
**A.** 58% (inactive)

**Q.** How did the growth turn out when O=[N+]([O-])c1cccc(-c2nc3sccn3c2-c2ccnc(NCCCNS(=O)(=O)c3ccc(F)cc3)n2)c1 was run?
**A.** -5.32% (active)

**Q.** How did the growth turn out when COc1ccc(-n2c(C)nc3c(c(C)nn3-c3ccccc3)c2=O)cc1 was run?
**A.** 36.8% (inactive)

**Q.** COc1ccc(-n2cc(-c3ccccc3)c3c(SCC(=O)N/N=C/c4ccc([N+](=O)[O-])cc4)ncnc32)cc1 was tested. Which growth did it give?
**A.** 102% (inactive)

**Q.** How did the growth turn out when Nc1c(C(=O)Nc2ccccc2)sc2nc3c(cc12)CN(CCc1ccccc1)CC3 was run?
**A.** 86.9% (inactive)

**Q.** With CCOC(=O)c1c2ncccc2n2c(=O)n(-c3ccc(Cl)cc3)nnc12 as the compound, how does the growth read?
**A.** 84.6% (inactive)

**Q.** Which growth does the source give for CCN(CC)CCCC(C)Nc1ccnc2c(OC)cccc12 (centres undefined) here?
**A.** 111% (inactive)

**Q.** OC(c1cccc(C(F)(F)F)c1)c1cnccc1NC1CCCCCC1 (centres undefined) was tested. Which growth did it give?
**A.** 52.7% (inactive)

**Q.** Which growth does the source give for NC(=S)N/N=C/c1cc(-c2cccc(N)c2)ccn1 here?
**A.** 47.3% (inactive)

**Q.** COc1ccc(CCN2CCCn3c2nc2ccccc2c3=O)cc1 was tested. Which growth did it give?
**A.** 41.9% (inactive)

**Q.** For O=C(/C=C\c1cccc([N+](=O)[O-])c1)c1ccccc1, which growth is on record?
**A.** 54.4% (inactive)

**Q.** With CCOC(=O)C(Cc1cc(I)c(O)c(I)c1)NC(=O)c1ccccc1 (centres undefined) as the compound, how does the growth read?
**A.** 108% (inactive)

**Q.** Which growth does the source give for COc1cc(C#N)cc(OC)c1OCCN(CCOc1c(OC)cc(C#N)cc1OC)S(=O)(=O)c1ccc(C)cc1 here?
**A.** 107% (inactive)

**Q.** With CN1CCN(Cc2ccc(NC(=O)c3cncc(C#Cc4cncc5nccnc45)c3)cc2C(F)(F)F)CC1 as the compound, how does the growth read?
**A.** 38.9% (inactive)

**Q.** With Nc1nc(-c2ccc(F)cc2)cc(-c2cnn(-c3ccccc3)n2)n1 as the compound, how does the growth read?
**A.** 111% (inactive)

**Q.** CC(=O)C1=C(O)C=C2Oc3c(C(=O)/C=C/c4ccccc4)c(O)c(C)c(O)c3[C@]2(C)C1=O was tested. Which growth did it give?
**A.** 55.4% (inactive)

**Q.** Which growth does the source give for COc1ccc(C/C(C)=C(\c2ccc(OCCN3CCCCCC3)cc2)c2ccc(OC(=O)C3CCCCC3)cc2)cc1 here?
**A.** 71.7% (inactive)

**Q.** How did the growth turn out when O=[N+]([O-])c1cccc(-c2nc3sccn3c2-c2ccnc(NCCCNS(=O)(=O)c3ccc(Br)cc3)n2)c1 was run?
**A.** 32.7% (inactive)

**Q.** Which growth does the source give for CCOC(=O)/C=C/C(=O)[C@H](CC(C)C)NC(=O)[C@H](Cc1ccccc1)NC(=O)OCc1ccccc1 here?
**A.** 91.9% (inactive)

**Q.** Cc1cc2cc3cc(C)c(N(C)C)cc3nc2cc1N(C)C was tested. Which growth did it give?
**A.** 32.4% (inactive)

**Q.** C=C1CCC2C3(C)COC(C)(C)OC3CCC2(C)C1C/C=C1/C(=O)OCC1OC(C)=O (centres undefined) was tested. Which growth did it give?
**A.** 32.3% (inactive)

**Q.** How did the growth turn out when C=C1CC2(OC1=O)C(=O)N(CCCCCCCCCCCCN1C(=O)C3(CC(=C)C(=O)O3)c3ccccc31)c1ccccc12 (centres undefined) was run?
**A.** 88.9% (inactive)

**Q.** O=C1c2cccnc2C(=O)c2c1c(C(=O)OCCN1CCCCC1)c1ccccn21 was tested. Which growth did it give?
**A.** 0.138% (active)

**Q.** With COc1ccccc1N1CCN(CCn2c(=O)c3c(c4ccccc4n3C)n(C)c2=O)CC1 as the compound, how does the growth read?
**A.** 114% (inactive)

**Q.** C/C(=C(/c1ccc(O)cc1)c1ccc(OCCN(C)C)cc1)c1ccccc1 was tested. Which growth did it give?
**A.** 83.2% (inactive)

**Q.** How did the growth turn out when CCOC(=O)c1c2c(n3ccc(NC(=O)CCN4CCOCC4)cc13)C(=O)c1ncccc1C2=O was run?
**A.** 37% (inactive)

**Q.** How did the growth turn out when Cc1cc(=O)oc2cc(Oc3nc(-c4cccs4)cn4c(-c5cccs5)cnc34)ccc12 was run?
**A.** 54.1% (inactive)

**Q.** With CC(C)[C@@H]1CC[C@]2(C(=O)NCCCCN=C(N)N)CC[C@]3(C)[C@H](CC[C@@H]4[C@@]5(C)CCC(=O)C(C)(C)[C@@H]5CC[C@]43C)[C@@H]12 as the compound, how does the growth read?
**A.** 84.3% (inactive)

**Q.** How did the growth turn out when Oc1cc(O)c2c(=S)cc(-c3ccc(Cl)cc3)oc2c1 was run?
**A.** 6.46% (active)

**Q.** With COc1ccc(-c2cn3c(-c4ccc(OC)cc4)cnc3c(Oc3ccc4c(C)cc(=O)oc4c3)n2)cc1 as the compound, how does the growth read?
**A.** -18.6% (active)

**Q.** With CN1CCN(Cc2ccc(NC(=O)c3[nH]ncc3Nc3ccnc4ccsc34)cc2)CC1 as the compound, how does the growth read?
**A.** 12.5% (inactive)

**Q.** Which growth does the source give for Nc1nc2ccc(-c3nc4ccc5[nH]ncc5c4c4c3CCC4)cc2s1 here?
**A.** 19.3% (inactive)

**Q.** For Oc1ccc2c(=S)cc(-c3ccc(Br)cc3)oc2c1O, which growth is on record?
**A.** -1.04% (active)

**Q.** For Clc1cccc(Nc2nc(Nc3cnc4ccccc4c3)c3[nH]cnc3n2)c1, which growth is on record?
**A.** 93.9% (inactive)

**Q.** How did the growth turn out when COc1ccc(-c2cc(NC(=O)Nc3ccc(O)cc3)no2)cc1 was run?
**A.** 76.7% (inactive)

**Q.** For CC(=O)CC(C)(C)c1ccc(Cl)cc1, which growth is on record?
**A.** 93.6% (inactive)

**Q.** With O=C1C2CC=CCC2C(=O)N1CNc1ccc(Cl)cc1 (centres undefined) as the compound, how does the growth read?
**A.** 112% (inactive)

**Q.** How did the growth turn out when CN1CCN(Cc2ccc(NC(=O)c3[nH]ncc3Nc3ncnc4c3CCC4)cc2)CC1 was run?
**A.** 6.83% (active)
